The target in test [1] is Cytochrome P450 2D6 (Homo sapiens) (UniProt P10635). In words: Cytochrome P450 family 2 subfamily D member 6 (CYP2D6) small molecule antagonists: luciferase biochemical (cell-free) qHTS assay (AID 1645840; active = well fitted curve in the direction sought with a large enough effect in the repeat runs; an effect the other way counts as inactive or inconclusive; also: nearly all actives have a fitted effect of over 55% in size; also: potency is read from the fitted curve at half-maximal effect). In a few lines:
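P450-Glo CYP2D6 system: proluciferin substrate converted by enzyme to luciferin, read by luminescence proportional to activity. Enzyme-substrate mix with compound 10 min at room temperature, then NADPH regeneration 1 h before detection reagent.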
(In general: qHTS replaces the single test concentration by a dilution series.)

Test [2] is described as follows: Primary qHTS for inhibitors of nuclear receptor binding SET domain protein 2 (NSD2) in an isogenic RCH-ACV NSD2 p.E1099K mutant (9B) (AID 1645876). Also: nearly all actives have a fitted effect of over 70% in size. Also: potency is read from the fitted curve at half-maximal effect. As to activity change, negative = viability loss: % is scaled to controls: 0 for no effect and ±100 for the full control effect.
Test [3] can be described thus: Primary qHTS for inhibitors of nuclear receptor binding SET domain protein 2 (NSD2) in an RCH-ACV wild type WT cells (2C) (AID 1645877). Also: nearly all actives have a fitted effect of over 70% in size. Also: potency is read from the fitted curve at half-maximal effect. As to activity change, negative = cell killing: % is scaled to controls: 0 for no effect and ±100 for the full control effect.
Test [4] concerns the target Cytochrome P450 2C9 (Homo sapiens) (UniProt P11712). In words: Cytochrome P450 family 2 subfamily C member 9 (CYP2C9) small molecule antagonists: luciferase biochemical (cell-free) qHTS assay (AID 1645842; active = well fitted curve in the direction sought with a large enough effect in the repeat runs; an effect the other way counts as inactive or inconclusive; also: nearly all actives have a fitted effect of over 55% in size; also: potency is read from the fitted curve at half-maximal effect). Put shortly:
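P450-Glo CYP2C9 system: proluciferin substrate with enzyme in mix containing 0.4% BSA, 10 min at room temperature, then NADPH regeneration solution added and incubated 1 h at 37C. Detection reagent stopped reaction; luminescence read after 20 min as RLU.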

Test [5] concerns the target Papain (Carica papaya) (UniProt P00784). In words: Primary qHTS assay for inhibitors of the protease papain (AID 1645873).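 Also: papain turnover of Z-FR-AMC read as the AMC fluorescence gain over 10 min.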 Also: potency is read from the fitted curve at half-maximal effect.
The target of test [6] is Rap guanine nucleotide exchange factor 3 (Homo sapiens) (UniProt O95398). Description: Confirmatory qHTS for antagonist of cAMP-regulated guanine nucleotide exchange factor 3 (EPAC1) (AID 1645880). Also: nearly all actives have a fitted effect of over 55% in size. Also: potency is read from the fitted curve at half-maximal effect. Put shortly: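 Released BODIPY-GDP fluoresces less than Rap1-bound BODIPY-GDP; the signal is followed at 480/540 nm at 5-min intervals over 30 min, after 5 min at room temperature. Reactions contain 100 nM EPAC1, 250 nM RAP1B-BODIPY-GDP and 50 uM GDP; results are normalized to ATA and DMSO.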
Chain of Rap guanine nucleotide exchange factor 3 (Homo sapiens) (O95398 whole entry, looked up): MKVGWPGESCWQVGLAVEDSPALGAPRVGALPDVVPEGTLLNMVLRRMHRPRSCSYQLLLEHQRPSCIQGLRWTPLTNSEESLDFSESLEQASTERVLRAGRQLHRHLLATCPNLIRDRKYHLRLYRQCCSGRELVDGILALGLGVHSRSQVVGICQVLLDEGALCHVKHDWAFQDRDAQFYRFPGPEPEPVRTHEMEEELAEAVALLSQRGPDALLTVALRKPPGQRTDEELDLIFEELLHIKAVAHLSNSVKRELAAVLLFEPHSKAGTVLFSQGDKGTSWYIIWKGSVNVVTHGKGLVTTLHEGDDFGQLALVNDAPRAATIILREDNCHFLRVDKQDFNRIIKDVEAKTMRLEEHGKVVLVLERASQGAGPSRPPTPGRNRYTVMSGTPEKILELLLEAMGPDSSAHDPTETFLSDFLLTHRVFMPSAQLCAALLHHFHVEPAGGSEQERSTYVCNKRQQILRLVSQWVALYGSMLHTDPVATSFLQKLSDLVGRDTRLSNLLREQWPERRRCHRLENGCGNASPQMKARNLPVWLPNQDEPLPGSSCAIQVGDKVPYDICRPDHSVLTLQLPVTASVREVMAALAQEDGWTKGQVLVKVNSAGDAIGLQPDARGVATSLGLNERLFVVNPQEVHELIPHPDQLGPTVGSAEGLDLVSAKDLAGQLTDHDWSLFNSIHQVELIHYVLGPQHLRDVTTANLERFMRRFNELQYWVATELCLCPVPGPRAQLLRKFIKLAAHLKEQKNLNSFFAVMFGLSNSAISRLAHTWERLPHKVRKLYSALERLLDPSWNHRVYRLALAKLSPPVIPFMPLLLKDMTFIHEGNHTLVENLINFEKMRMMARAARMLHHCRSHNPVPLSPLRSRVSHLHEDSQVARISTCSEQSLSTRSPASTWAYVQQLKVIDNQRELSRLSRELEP

For test [7] the target is unchanged. Description: Confirmatory qHTS for agonist of cAMP-regulated guanine nucleotide exchange factor 3 (EPAC1) (AID 1645881).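 Also: EPAC1 catalysed release of BODIPY-GDP from Rap1B seen as fluorescence loss; 100% = effect of cAMP agonist control; nearly all actives have a fitted effect of over 75% in size.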
For test [8], the target named is Rap guanine nucleotide exchange factor 4 (Homo sapiens) (UniProt Q8WZA2). Description: Confirmatory qHTS for agonist of cAMP-regulated guanine nucleotide exchange factor 4 (EPAC2) (AID 1645884).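 Also: nucleotide exchange releases bodipy-GDP from Rap1 and this lowers its fluorescence; % is scaled to controls: 0 for no effect and ±100 for the full control effect; nearly all actives have a fitted effect of over 65% in size.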
Chain of Rap guanine nucleotide exchange factor 4 (Homo sapiens) (Q8WZA2 whole entry, looked up): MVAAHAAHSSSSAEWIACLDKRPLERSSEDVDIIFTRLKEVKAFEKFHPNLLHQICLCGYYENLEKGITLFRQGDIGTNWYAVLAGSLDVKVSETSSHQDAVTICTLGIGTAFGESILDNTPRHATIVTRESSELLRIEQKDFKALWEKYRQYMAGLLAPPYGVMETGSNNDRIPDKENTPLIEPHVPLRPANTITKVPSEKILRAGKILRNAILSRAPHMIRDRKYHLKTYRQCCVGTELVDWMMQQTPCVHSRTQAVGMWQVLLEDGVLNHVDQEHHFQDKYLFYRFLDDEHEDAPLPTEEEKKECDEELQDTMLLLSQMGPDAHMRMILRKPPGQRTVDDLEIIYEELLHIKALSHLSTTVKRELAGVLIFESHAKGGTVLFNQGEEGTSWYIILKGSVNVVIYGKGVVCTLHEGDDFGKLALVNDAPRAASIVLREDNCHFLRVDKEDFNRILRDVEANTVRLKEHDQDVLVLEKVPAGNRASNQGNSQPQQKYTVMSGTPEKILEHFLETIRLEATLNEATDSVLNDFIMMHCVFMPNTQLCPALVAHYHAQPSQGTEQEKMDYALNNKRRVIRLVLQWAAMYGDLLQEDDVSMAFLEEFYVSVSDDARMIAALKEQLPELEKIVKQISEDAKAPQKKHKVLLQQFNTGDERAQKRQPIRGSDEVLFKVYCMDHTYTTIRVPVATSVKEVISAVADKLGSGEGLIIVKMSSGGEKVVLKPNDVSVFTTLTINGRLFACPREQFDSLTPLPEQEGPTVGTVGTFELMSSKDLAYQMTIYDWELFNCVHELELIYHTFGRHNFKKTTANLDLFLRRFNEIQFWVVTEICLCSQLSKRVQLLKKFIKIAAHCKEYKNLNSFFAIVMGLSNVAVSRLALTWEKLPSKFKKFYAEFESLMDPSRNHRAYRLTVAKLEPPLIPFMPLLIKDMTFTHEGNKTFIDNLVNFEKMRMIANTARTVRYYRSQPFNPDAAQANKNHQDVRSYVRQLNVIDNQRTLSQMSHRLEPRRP
The target of test [9] is N-terminal Xaa-Pro-Lys N-methyltransferase 1 (Homo sapiens) (UniProt Q9BV86). Description: Confirmatory qHTS for Inhibitors of N-terminal methyltransferase 1 (NTMT1): MTaseGlo Assay (AID 1645874). Also: potency is read from the fitted curve at half-maximal effect; nearly all actives have a fitted effect of over 65% in size. The following applies: NTMT1 enzyme, MTase-Glo SAH luminescence. In a few lines: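 SPKRIA peptide at 1 uM was methylated by 125 nM NTMT1 using 100 uM SAM over 30 min at room temperature, following a 15 min compound preincubation. Product SAH was detected luminescently.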
Chain of N-terminal Xaa-Pro-Lys N-methyltransferase 1 (Homo sapiens) (Q9BV86 whole entry, looked up): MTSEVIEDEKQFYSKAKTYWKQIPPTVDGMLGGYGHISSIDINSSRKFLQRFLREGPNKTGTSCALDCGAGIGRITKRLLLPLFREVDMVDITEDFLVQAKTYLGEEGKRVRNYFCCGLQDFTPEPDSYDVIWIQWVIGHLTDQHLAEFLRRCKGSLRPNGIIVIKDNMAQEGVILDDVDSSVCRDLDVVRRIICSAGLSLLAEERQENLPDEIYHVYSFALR

Molecules are shown by their SMILES. “And” between values parts separate entries of the source, which are not always exact repeats. Equal values may be shown once. Inconclusive results are not listed. Some structures have more than one record in an assay (separate samples or runs), and their calls can disagree. The source made the active and inactive calls. Unless noted, calls follow the shape of the dose curve; as a rule, active = well fitted curve in the direction sought with a large enough effect; inconclusive = small, poorly fitted or top-dose-only effect, or another doubt; inactive = no such curve, though single readings can be large; an effect the other way counts as inactive or inconclusive.

Chain of Papain (Carica papaya) (P00784 whole entry, looked up): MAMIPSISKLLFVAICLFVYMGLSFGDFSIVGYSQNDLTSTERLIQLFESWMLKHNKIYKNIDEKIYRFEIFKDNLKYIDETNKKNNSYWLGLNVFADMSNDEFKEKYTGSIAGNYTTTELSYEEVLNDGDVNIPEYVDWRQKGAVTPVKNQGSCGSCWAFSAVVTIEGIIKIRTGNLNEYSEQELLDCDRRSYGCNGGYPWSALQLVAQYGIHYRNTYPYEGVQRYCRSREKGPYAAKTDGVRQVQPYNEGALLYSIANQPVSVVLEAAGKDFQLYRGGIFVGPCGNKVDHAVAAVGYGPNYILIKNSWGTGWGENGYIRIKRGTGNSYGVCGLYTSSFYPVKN
Chain of Cytochrome P450 2C9 (Homo sapiens) (P11712 whole entry, looked up): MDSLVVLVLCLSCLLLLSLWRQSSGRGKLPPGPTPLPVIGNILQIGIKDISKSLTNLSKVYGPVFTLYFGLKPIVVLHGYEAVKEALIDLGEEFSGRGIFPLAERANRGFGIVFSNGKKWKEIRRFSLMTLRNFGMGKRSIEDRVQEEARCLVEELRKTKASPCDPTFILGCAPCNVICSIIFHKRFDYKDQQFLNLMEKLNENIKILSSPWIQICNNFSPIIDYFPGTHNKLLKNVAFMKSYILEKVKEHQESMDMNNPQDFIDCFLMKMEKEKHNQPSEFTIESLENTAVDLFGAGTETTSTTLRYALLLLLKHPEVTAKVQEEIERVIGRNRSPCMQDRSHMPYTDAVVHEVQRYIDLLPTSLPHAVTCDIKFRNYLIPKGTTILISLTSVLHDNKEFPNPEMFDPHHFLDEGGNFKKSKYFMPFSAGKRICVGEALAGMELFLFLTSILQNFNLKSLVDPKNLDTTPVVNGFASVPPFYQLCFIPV
Chain of Cytochrome P450 2D6 (Homo sapiens) (P10635 whole entry, looked up): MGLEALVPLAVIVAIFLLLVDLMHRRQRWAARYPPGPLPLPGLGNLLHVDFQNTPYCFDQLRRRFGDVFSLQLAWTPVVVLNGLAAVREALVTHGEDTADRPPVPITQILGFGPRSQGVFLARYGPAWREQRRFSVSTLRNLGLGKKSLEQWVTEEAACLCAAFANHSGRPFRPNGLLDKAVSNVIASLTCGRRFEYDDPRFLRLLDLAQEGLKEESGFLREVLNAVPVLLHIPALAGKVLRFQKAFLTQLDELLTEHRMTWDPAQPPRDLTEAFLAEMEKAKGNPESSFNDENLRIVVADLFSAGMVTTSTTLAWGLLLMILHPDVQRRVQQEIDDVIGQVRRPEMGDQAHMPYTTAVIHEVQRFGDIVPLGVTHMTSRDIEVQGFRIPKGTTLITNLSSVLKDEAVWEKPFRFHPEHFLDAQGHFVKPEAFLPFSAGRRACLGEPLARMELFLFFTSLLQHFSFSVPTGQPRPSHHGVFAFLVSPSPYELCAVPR

With `CC(COc1ccccc1)NC(C)C(O)c1ccc(O)cc1` (stereo unspecified), in [1], the Potency is 0.617 µM (active). Besides, the Potency entry in test [2] and in test [3] was “inactive” throughout.

As to `COc1cc2[nH]c(=O)[nH]c(=O)c2cc1OC`, the Potency result in [1], in test [4], in [2] and in test [3] was “inactive” throughout.

`CC(C)c1c(C(=O)Nc2ccccc2)c(-c2ccccc2)c(-c2ccc(F)cc2)n1CC[C@@H](O)C[C@@H](O)CC(=O)O`: the Potency entry in test [5] is “inactive”.

For `CCCc1c(OCCCCc2nn[nH]n2)ccc(C(C)=O)c1O`, the Potency is 0.138 µM (active) in test [4]; 55.9 µM (active) and inactive in test [6]. Moreover, the Potency result in test [7] and in test [8] was “inactive” throughout.

With `NC(=O)NNc1ccccc1`, the Potency result in test [2] and in [3] was “inactive” throughout.

Take `COCCOC(=O)C1=C(C)NC(C)=C(C(=O)OC/C=C/c2ccccc2)C1c1cccc([N+](=O)[O-])c1` (stereo unspecified): the figures for the Potency in test [4] and in test [2] were 0.0617 µM (active) and 15 µM (active), respectively. In addition, the Potency entry in test [5], in [7] and in test [8] was “inactive” throughout.

Consider `N=c1c[n+](N2CCOCC2)[n-]o1`, for which the Potency result in test [5] is “inactive”.

Consider `CNCCC(Oc1ccc(C(F)(F)F)cc1)c1ccccc1` (stereo unspecified), for which the Potency result in test [5] was “inactive”. In test [3], the Potency is 23.7 µM (active).

Consider `CCN(CC)CCOC(=O)C1(C2CCCCC2)CCCCC1`, for which the Potency entry in test [5] and in test [2] was “inactive” each time.

Turning to `O=C(O)c1ccccc1O`, the Potency entry in test [2] and in test [3] was “inactive” in each case.

Turning to `CC(C)(C)[C@]1(O)CCN2C[C@H]3c4ccccc4CCc4cccc(c43)[C@@H]2C1`, in test [5], the Potency entry is “inactive and 15.8 µM (active)”.

For the compound `CCCCOc1cc(C(=O)OCCN(CC)CC)ccc1N`, the Potency result in test [4] and in test [2] was “inactive” in each case.

For the compound `CC(C(O)c1ccc(O)cc1)N1CCC(Cc2ccccc2)CC1` (stereo unspecified), the Potency result in test [4] and in test [5] was “inactive” each time.

On to `Cc1cc2nc3c(=O)[nH]c(=O)nc-3n(C[C@H](O)[C@H](O)[C@H](O)CO)c2cc1C`, for which the Potency result in [4], in [2], in test [3] and in test [6] was “inactive” each time.

Take `CN(C)CCOC(C)(c1ccccc1)c1ccccn1` (stereo unspecified): the Potency result in test [4], in [5] and in test [2] was “inactive” in each case.

In the case of `CC(=O)Oc1c(C)c(C)c2c(c1C)CC[C@@](C)(CCC[C@H](C)CCC[C@H](C)CCCC(C)C)O2`, the Potency result in test [4] and in test [2] was “inactive” each time.

With `CN(C)CCCN1c2ccccc2CCc2ccccc21`, the Potency entry in test [4] is “inactive”.

Take `CNCC(O)c1ccc(O)c(O)c1` (stereo unspecified): the Potency result in test [4], in [5] and in [2] was “inactive” in each case.

For `O=C(O)c1ccccn1`, the Potency entry in test [2] and in [3] was “inactive” throughout.

Turning to `Nc1ncnc2c1ncn2[C@@H]1O[C@H](CO)[C@@H](O)[C@H]1O`, the Potency entry in [5] is “inactive”. Besides, the Potency in test [2] is 9.44 µM (active) and inactive; in test [3], 5.96 µM (active) and inactive.

In the case of `CCN(CC)CCNC(=O)c1c(C)[nH]c(/C=C2\C(=O)Nc3ccc(F)cc32)c1C`, the Potency result in [4] is “inactive”. In addition, the Potency in test [9] was 30.8 µM (active); in test [2] it was 3.76 µM (active) and 3.32 µM (active); in [3], 2.99 µM (active) and 3.72 µM (active).

In the case of `CC(C)(C(=O)O)c1ccc(C(O)CCCN2CCC(C(O)(c3ccccc3)c3ccccc3)CC2)cc1` (stereo unspecified), the Potency entry in test [5] was “inactive”.

Consider `CN1CCOC(c2ccccc2)c2ccccc2C1` (stereo unspecified), for which the Potency result in test [4] and in test [2] was “inactive” each time.

As for `COC(=O)C1=C(C)NC(C)=C(C(=O)OC)C1c1ccccc1[N+](=O)[O-]`, the Potency result in test [5] was “inactive”.

Turning to `CC1(C)S[C@@H]2[C@H](NC(=O)Cc3ccccc3)C(=O)N2[C@H]1C(=O)O` (tested in a mixture with another compound), in test [2], the Potency entry is “inactive”.

`CCCCCCCCCCCCCCCC(=O)NCCO`: the Potency entry in test [2] and in test [3] was “inactive” in each case.

On to `C[C@]12CC[C@@H]3c4ccc(O)cc4CC[C@H]3[C@@H]1CCC2=O`, for which, in test [5], the Potency entry is “inactive”.

`CSc1ccc2c(c1)N(CCC1CCCCN1C)c1ccccc1S2` (stereo unspecified): the Potency entry in test [4] and in test [5] was “inactive” in each case. The figures for the Potency in test [2] and in [3] were 5.96 µM (active) and 3.76 µM (active), respectively.

`OCCN1CCN(CCCN2c3ccccc3Sc3ccc(Cl)cc32)CC1`: the Potency result in test [5], in test [6] and in test [7] was “inactive” each time. For the same compound, the Potency in [2] was 8.41 µM (active); in [3] it was 9.44 µM (active).

With `CC(C)(C)c1onc(OCP(=O)(O)O)c1CC(N)C(=O)O` (stereo unspecified), in [5], the Potency entry is “inactive”.

Turning to `CO/N=C(\C(=O)N[C@@H]1C(=O)N2C(C(=O)O)=C(CSc3nc(=O)c(O)nn3C)CS[C@H]12)c1csc(N)n1`, the Potency result in [2] and in test [3] was “inactive” in each case.

Consider `CCOC(=O)c1ccc(O)cc1`, for which the Potency result in test [2] and in test [3] was “inactive” each time.

As for `CN(C)CCCN1c2ccccc2Sc2ccc(Cl)cc21`, the Potency result in test [5] is “inactive”. Further, the Potency in test [2] is 15 µM (active); in test [3], 13.3 µM (active).

`C[C@@H]1C[C@H]2[C@@H]3C[C@H](F)C4=CC(=O)C=C[C@]4(C)[C@@]3(F)[C@@H](O)C[C@]2(C)[C@@]1(O)C(=O)CO`: the Potency in test [3] is 2.7 nM (active) and 5.2 nM (active).

Turning to `C/C(=C(\CCOP(=O)(O)O)SC(=O)c1ccccc1)N(C=O)Cc1cnc(C)nc1N`, the activity change, negative = viability loss in test [2] is 9.34% [at 4.96 µM] (inactive). In addition, in [3], the activity change, negative = cell killing is -1.42% [at 4.96 µM] (inactive).

With `CCCCCCCCCCCCOS(=O)(=O)O`, the Potency entry in [2] and in [3] was “inactive” each time.

As to `COc1ccc(Cl)cc1C(=O)NCCc1ccc(S(=O)(=O)NC(=O)NC2CCCCC2)cc1`, in [2], the Potency result is “inactive”.

Regarding `Cc1ncc([N+](=O)[O-])n1CC(O)CCl` (stereo unspecified), the Potency result in [2] and in [3] was “inactive” throughout.

Regarding `COc1ccc2c(c1)C(=O)N(CCc1ccc(S(=O)(=O)NC(=O)NC3CCCCC3)cc1)C(=O)C2(C)C`, in [4], the Potency is 13.8 µM (active).

`CCOc1nc2cccc(C(=O)O)c2n1Cc1ccc(-c2ccccc2-c2nn[nH]n2)cc1`: the Potency entry in test [2] is “inactive”.

Take `CC(C)NC[C@H](O)c1ccc(O)c(O)c1`: the Potency in [5] was 1.12 µM (active) and inactive.

Turning to `NCCNCCNCCN`, the Potency entry in test [4] and in test [2] was “inactive” each time.

For the origin of these results see PubChem BioAssay (NCATS).
